Outcome and AC50 data for 40 compounds are collected here from PubChem BioAssay (EPA / NIEHS).

Activity calls are given as the source filed them. How the source made its calls: active means hit-call score of the fitted dose curve at least 0.9, where 1 is the maximum; inactive means score below 0.9.

Read-out in this test: TIMP1, TIMP1 (gene 7076)
In words: LTEA_HepaRG_TIMP1: Life Technologies and Expression Analysis (LTEA) Assay for TIMP1 using HepaRG (AID 2283534).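 On Outcome: TaqMan qRT-PCR signal normalized to ACTB GAPDH and POLR2A housekeeping genes.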 The note with it: mRNA level, 48 h; actives raise or lower the signal. The method, then: LTEA_HepaRG is a cell based, multiplexed-readout assay that uses HepaRG, a human liver cell line, with measurements taken at 48 hours after chemical dosing on a 96-well plate.LTEA_HepaRG_TIMP1 is one of 102 assay component(s) measured in the LTEA HepaRG cell culture assay. It is a marker of Cell proliferation, survival, death.Data from the assay component LTEA_HepaRG_TIMP1 was analyzed into 1 endpoint. This assay endpoint, LTEA_HepaRG_TIMP1, was analyzed with bidirectional fitting relative to DMSO as the negative control and baseline of activity. Using a type of inducible reporter, measures of mRNA induction for gain or loss-of-signal activity can be used to understand regulation of transcription factor activity. To generalize the intended target to other relatable targets, this assay endpoint is annotated to the protease inhibitor intended target family, where the subfamily is metalloproteinase inhibitor.
A total of 1060 chemcials from the ToxCast library were tested in eight-point concentration-response experiments. Cell culture and cytotoxicity assays were conducted at Thermo Fisher Scientific's Custom Services facility (Madison, WI). A single lot of human HepaRG cells (Thermo Fisher Scientific, Frederick, MD) was used for the cell culture experiments. 96-well format collagen type I coated plates of human HepaRG cells were prepared using established methods. Briefly, cryopreserved HepaRG cells were thawed, plated at a density of approximately 100,000 cells/well in HepaRG Thaw, Plate, and General Purpose media (HPRG770, Thermo Fisher Scientific), and incubated for 48 hours. 0.5% DMSO was selected as vehicle control to balance the requisite need of DMSO in HepaRG cultures to maintain differentiation (for example, baseline metabolism, proportions of hepatocytes vs. cholangiocytes), while enabling further hepatic receptor pathway activation (for example, PXR and CAR) in response to chemical exposure. 48 hours after plating, the culture medium was replaced with HepaRG Serum-Free Incudtion Media. Cells were exposed to each test chemical in duplicate and maintained in CO2 incubators for another 48 hours. Chemical plates were thawed to room temperature and 200x concentrations of treatment groups were prepared. 8-point conentration-reponse curves were made with the highest exposure at 100 uM, followed by half-log dilutions, all in 0.5% DMSO. Each test plate contained variouse controls, induction positive controls (1mM phenobarbital), cytotoxicity positive controls ([…] aflatoxin B1), vehicle controls (0.5% DMSO), and total lysis controls (0.5% DMSO). Cell morphology images were taken using an Essen IncuCyte FLR automated microscope, with six 96-well plates imaged in about 24 minutes. Images were captured and exported and JPEG files. Spent culture media was transfered to black-well plates for the LDH assay, and remaining media was sorted at -80 C for later use. Cells were treated with RLT buffer and frozen until shipped for gene expression analysis. Total RNA was isolated from the cell suspension in 75 uL of Buffer RLT (Qiagen, Germantown, MD 20874) by Quintiles/Expression Analysis (Durham, NC) using a custom isolation procedure. Total RNA from each plate well was transferred to a preamplification plate. Fluidigm's 96.96 Dynamic ArrayTM (Fluidigm, Amsterdam, the Netherlands) technology was used for gene expression analyses by quantitative reverse transcription polymerase chain reaction (qRT-PCR, performed by Quintiles/Expression Analysis, Durham, NC)89. Standard TaqManTM Assays (Applied Biosystems/ThermoFisher Scientific, Foster City, CA) were used to assess the expression of 93 genes selected based on their selectivity and sensitivity to important hepatic receptors known to be modulated by environmental chemicals; importance in human hepatocyte functionality; and hepatotoxicity. […]
As for `Nc1cc2c3c(c1)C(c1ccccc1)=N[C@@H](NC(=O)c1cccnc1)C(=O)N3CC2`, the outcome was inactive.

On to `ClC(Cl)(Cl)c1ccccc1`, for which the compound was classed as inactive.

As for `[N-]=[N+]=[N-]`, the compound was classed as inactive.

Turning to `CCC(C)(C)c1ccc(O)cc1`, the result was inactive.

For the compound `O=[N+]([O-])c1ccc(Cl)c(Cl)c1`, the compound was classed as inactive.

As for `Cc1cccc(N)c1`, the call was inactive.

`OCC1CO1` (stereo not given): the compound was classed as inactive.

Take `Cc1ccc(N)cc1N`: the compound was called inactive.

With `c1ccc2c(c1)Nc1ccccc1S2`, the result was inactive.

As to `Nc1ccc2ccccc2c1`, the compound was classed as inactive.

Regarding `c1nc[nH]n1`, the compound was called inactive.

Consider `CCOc1ccc(C(C)(C)COCc2cccc(Oc3ccccc3)c2)cc1`, for which the outcome was inactive.

On to `CCNc1nc(Cl)nc(NC(C)(C)C)n1`, for which the compound was called inactive.

In the case of `CCCN(CCC)c1c([N+](=O)[O-])cc(C(C)C)cc1[N+](=O)[O-]`, the half-maximal activity concentration (AC50) (in general, the midpoint of the concentration-response curve, whichever way the signal moves) was 0.11 µM (active).

For `O=C(O)C(Cl)Cl`, the compound was classed as inactive.

Take `O=P(Oc1ccccc1)(Oc1ccccc1)Oc1ccccc1`: the AC50 is 73.1 µM (active).

With `COCCOCCO`, the compound was classed as inactive.

`c1ccc(OP(Oc2ccccc2)Oc2ccccc2)cc1`: the compound was classed as inactive.

On to `CC(Cc1ccc(OCC(=O)O)cc1)NCC(O)c1csc(C(F)(F)F)n1` (stereo not given), for which the outcome was inactive.

Take `Nc1ccc(Cl)cc1`: the compound was called inactive.

On to `CCOP(=S)(OCC)SCSCC`, for which the compound was classed as inactive.

With `CN(C)C(=O)Cl`, the compound was called inactive.

In the case of `CCCCCCCc1ccc(O)cc1`, the call was inactive.

As for `Cc1ccc(O)cc1C`, the outcome was inactive.

With `ClC(Cl)c1ccccc1`, the call was inactive.

In the case of `c1cc2c3c(cccc3c1)CC2`, the compound was called inactive.

With `CCC1(c2ccccc2)C(=O)N=C(O)NC1=O` (stereo not given), the result was inactive.

For the compound `O=C(O)C1C(C(=O)O)C2(Cl)C(Cl)=C(Cl)C1(Cl)C2(Cl)Cl` (stereo not given), the compound was classed as inactive.

`CCCCN(CCCC)SN(C)C(=O)Oc1cccc2c1OC(C)(C)C2`: the compound was classed as inactive.

As for `O=[N+]([O-])c1ccccc1`, the compound was classed as inactive.

`CC(Cl)(Cl)C(=O)O`: the call was inactive.

For `CCCCN(CCCC)N=O`, the outcome was inactive.

`CCN(CC)c1ccccc1`: the call was inactive.

With `Cc1ccc([N+](=O)[O-])cc1C`, the result was inactive.

For the compound `CCOP(=S)(Oc1ccc([N+](=O)[O-])cc1)c1ccccc1` (stereo not given), the outcome was inactive.

As to `CCCCc1ccccc1`, the compound was called inactive.

In the case of `CCOS(=O)(=O)OCC`, the result was inactive.

As to `CC(C)(C)OOC(C)(C)C`, the result was inactive.

On to `O=P1(N(CCCl)CCCl)NCCCO1` (stereo not given), for which the outcome was inactive.

Regarding `CSC(C)(C)C=NO`, the result was inactive.
